± gives the standard deviation.
test system: MILI (PIWIL2) piRISC loaded with L1MC piRNA (26 nt); test: pre-steady-state target cleavage rate (min^-1); guide: L1MC piRNA 5'p-UAACUAAAUACUAUGCAAGCUGUAGG; MIWI and MILI are mouse PIWI proteins and EfPiwi is from a freshwater sponge; tags in brackets are library labels; higher = faster piRNA-guided slicing of the target; conditions: auxiliary factor: 500 nM mouse GTSF1
In short: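 The pre-steady-state cleavage rate was calculated from a burst-and-steady-state fit. Data came from Cleave-'n-Seq, in which […] transcribed, DNA-blocked target RNA library was mixed with 1 nM active affinity-purified piRISC carrying one synthetic guide, with or without 500 nM GTSF1 partner protein, in HEPES–potassium acetate buffer at 33 °C for 0–8 or 0–960 min. Uncleaved targets were sequenced and normalised to depth and to weakly complementary targets, three trials were pooled, and k3 was capped at 0.0001 min^-1.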
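Note: 1 nM active piRISC with 0.1 nM target library at 33 °C single turnover.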

Sequence | pre-steady-state target cleavage rate
UCCUCCUACAGCAAGCAUAGUAUUUACAAA | 0.172 ± 0.032
UCCUGGAUCAGCUUGCUAAGUAUUUAGAAA | 0.0172 ± 0.006
UCCUGGAUCAGCUUGCAUAGUAAAAAGUUA | 0.102 ± 0.019
UCCUGGAUGUCCUUGCAUAGUAUUUAGUCA | 0.0898 ± 0.017
UCCUGGAUGAGCUUGCAUAGAAUUUAGUUA | 0.0653 ± 0.017
UCCUGGAACAGCUUGCAUAGUAAAUAGUAA | 0.143 ± 0.035
UCCUGGAUGUCCUUGCCAUAGUAUUUAGUUA | 0.00783 ± 0.0048
UCCUGGAUGUGCUUGCAUAGUAUAAUGUUA | 0.081 ± 0.022
UCCUGGAUGUCGAACGUAUCUAUUUAGGUA | < 0.0001
UCCUCCUACAGCUUGCAUUCUAUUUAGUUA | 0.0458 ± 0.0096
UCCUGGAUGUCCUUGCAUAGUAUUUUCAAA | 0.023 ± 0.0094
UCCUGGAUGUCCUUGGUUAGUAUUUAGUAA | 0.0915 ± 0.022
UCCUGGAUGUGCUUGCAUUGUAUUUACUUA | 0.0239 ± 0.0082
UCCUGGAUGUCCUAGCUUAGUAUUUAGUUA | 0.0102 ± 0.0041
UCCUCCUACAGCUUCGUUAGUAUUUAGUAA | 0.186 ± 0.026
UCCUGGAUCACCUUGCAUAGUAUUUACAAA | 0.131 ± 0.031
UCCUGGAUGUCGUAGCAUAGUAAUUAGUUA | 0.0159 ± 0.0054
UCCUGGUACACGUUGCAUAGUAUUUUCAAA | 0.02 ± 0.011

Sequence | pre-steady-state target cleavage rate
UCCUGGAUGUCCUAGCAAAGUAUUUAGUUA | 0.00585 ± 0.0032
UCCUGGAUGACCUUGCAUAGUAUUUACUUA | 0.0753 ± 0.027
UCCUGGAUGUCGUUGCAUAGUUUUUAGUAA | 0.00481 ± 0.004
UCCUGGAUGUGCUUGCAUAUAUUUAGUUA | 0.00444 ± 0.0037
UCCUGGAUGUCCUUGCAUUCUAUUUAGUUA | 0.00856 ± 0.0043
UCCUGGUAGAGCUUGCAUACUAUUUAGUUA | 0.0467 ± 0.011
UCCUGGAUGUGCUUGCAUGUAUUUAGUUA | 0.00502 ± 0.0043
UCCUCCUACAGCUUGCAUACUAUAUAGUUA | 0.0619 ± 0.015
UCCUGGAACAGCAUGCAUAGUAUUUAGAAA | 0.196 ± 0.025
UCCUGGAUGUGCUUGCAUAGUAUUAGUUA | 0.0236 ± 0.0068
UCCUGGAUGAGCUUGCAAAGUAUUUACUUA | 0.046 ± 0.014
UCCUCCUACAGCUUCGAUAGUAUUUACAAA | 0.0556 ± 0.016
UCCUGGAUGUGCUUGCAUAGAAUUAAGUUA | 0.00431 ± 0.003
UCCUGCUACAGCUUGCAUAGUAUAAAGUAA | 0.0784 ± 0.021
UCCUGGAUGUCCUUGCAAUAGUAUUUAGUUA | 0.00466 ± 0.0043
UCCUCCUACAGCUUGGAUAGUAUUUACUUA | 0.0993 ± 0.024
UCCUGGAUGUCGAACCAUAGUAUUUAGUUA | 0.00718 ± 0.0019

same assay, conditions: auxiliary factor: none (no GTSF1)

Sequence | pre-steady-state target cleavage rate
UCCUGGAUGUCGAACGUUAGUAUUUAGUGUA | < 0.0001
UCCUGGAUGUCGAAGCAUAGUAAUAAGUUA | < 0.0001
UCCUGGAUGUCGAACGUAACAAUUUAGUUA | < 0.0001
UCCUGGAUGUCGAAGCAUACAUUUUAGUUA | < 0.0001
UCCUGGAUGUCGAACGUUAGUAUUUACGUUA | < 0.0001
